From ChEMBL document CHEMBL2218924, “A broad activity screen in support of a chemogenomic map for kinase signalling research and drug discovery” (Biochem J, 2013)

target: T1, Serine/threonine-protein kinase Sgk3 (Homo sapiens) (UniProt Q96BR1); conditions: at 1 µM
T1 sequence (whole entry): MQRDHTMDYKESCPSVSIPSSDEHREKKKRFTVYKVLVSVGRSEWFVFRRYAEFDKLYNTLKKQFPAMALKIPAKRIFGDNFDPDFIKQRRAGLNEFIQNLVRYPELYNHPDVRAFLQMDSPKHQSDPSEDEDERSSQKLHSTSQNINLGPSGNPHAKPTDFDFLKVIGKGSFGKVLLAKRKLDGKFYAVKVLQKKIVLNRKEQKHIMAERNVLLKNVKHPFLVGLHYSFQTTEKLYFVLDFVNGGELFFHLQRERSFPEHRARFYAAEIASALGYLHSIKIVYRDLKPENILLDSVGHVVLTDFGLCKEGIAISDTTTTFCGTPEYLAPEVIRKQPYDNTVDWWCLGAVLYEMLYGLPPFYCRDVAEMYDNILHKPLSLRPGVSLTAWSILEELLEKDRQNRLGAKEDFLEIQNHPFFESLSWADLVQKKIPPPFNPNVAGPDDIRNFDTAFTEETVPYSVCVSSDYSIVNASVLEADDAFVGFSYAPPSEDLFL

| Structure (SMILES) | residual activity |
| --- | --- |
| O=C1Nc2ccc(Cl)cc2/C1=C/c1cc(Cl)c(O)c(Cl)c1 | 95% |
| CC(C)n1cnc2c(NCc3ccccc3)nc(NCCCO)nc21 | 89% |
| Nc1ncnc2c1c(-c1ccc(Oc3ccccc3)cc1)cn2C1CCCC1 | 104% |
| O=C(Nc1cccc(Nc2nccc(Nc3cccc(C(F)(F)F)c3)n2)c1)C1CC1 | 126% |
| C[C@@H](N)[C@H]1CC[C@H](C(=O)Nc2ccncc2)CC1 | 101% |
| CC(=O)O/N=C1\C(=C2\C(=O)Nc3cc(Br)ccc32)Nc2ccccc21 | 114% |
| COc1ccc(OC)c2c(=S)c3ccccc3[nH]c12 | 112% |
| COc1ccc(S(=O)(=O)N(CCO)c2ccccc2CN(C)C/C=C/c2ccc(Cl)cc2)cc1 | 98% |
| O=C1NC(=O)/C(=C/c2ccc3c(c2)OC(F)(F)O3)S1 | 109% |
| O=C1NC(=O)c2c1c1c3ccccc3[nH]c1c1[nH]c3cc(Br)ccc3c21 | 96% |
| O=C(c1ccccc1)c1ccc(N2CCOCC2)cc1O | 97% |
| Nc1ccc2ncnc(NCCc3ccc(Oc4ccccc4)cc3)c2c1 | 109% |
| CCCC(=O)Oc1ccc2[nH]c(C(=O)c3cc4ccccc4[nH]3)cc2c1 | 94% |
| Oc1ccc(Nc2nc(-c3ccc(Cl)cc3)cs2)cc1 | 112% |
| COc1cc2ncnc(N3CCN(C(=O)Nc4ccc(Oc5ccccc5)cc4)CC3)c2cc1OC | 104% |
| O=c1cc(N2CCOCC2)oc2c1ccc1ccccc12 | 97% |

| Structure (SMILES) | residual activity |
| --- | --- |
| Cn1cc(/C=C2\C(=O)Nc3ccc(S(N)(=O)=O)cc32)c2ccccc21 | 112% |
| Nc1n[nH]c2nnc(-c3c(-c4ccccc4)nn4ccccc34)cc12 | 106% |
| O=c1cc(-c2cccc3c2Sc2ccccc2S3)oc(N2CCOCC2)c1 | 101% |
| NCCNc1ncc(C(N)=O)c(Nc2cccc(C(F)(F)F)c2)n1 | 82% |
| Cc1ccc(NC2=CC(=O)c3sc(C)nc3C2=O)cc1 | 96% |
| O=[N+]([O-])c1ccc(-c2nc(-c3ccc(F)cc3)c(-c3ccncc3)[nH]2)cc1 | 111% |
| O=C(Nc1cccc(Nc2cc(Nc3cccc(C(F)(F)F)c3)ncn2)c1)C1CC1 | 96% |
| COc1cc2ncnc(Nc3ccc(Oc4ccccc4)cc3)c2cc1OC | 110% |
| CN(C)c1ccc(/C=C2\C(=O)Nc3ccccc32)cc1 | 106% |
| Oc1ccc(-c2nc(-c3ccc(F)cc3)c(-c3ccncc3)[nH]2)cc1 | 109% |
| CN(C)CCCn1cc(C2=C(c3c[nH]c4ccccc34)C(=O)NC2=O)c2ccccc21 | 101% |
| CC[n+]1c(/C=C/N(C)c2ccccc2)n(-c2ccccc2)c2ccc(-c3nc4ccccc4s3)cc21 | 99% |
| O=C1Cc2c([nH]c3ccc(Br)cc23)-c2ccccc2N1 | 91% |
| CC#CC(=O)Nc1cc2c(Nc3ccc(F)c(Cl)c3)ncnc2cn1 | 102% |
| Cc1cncc2cccc(S(=O)(=O)N3CCCN(C(=O)CN)C[C@H]3C)c12 | 93% |
| CCN(CC)CCNC(=O)c1c(C)[nH]c(/C=C2\C(=O)Nc3ccc(Cl)cc32)c1C | 115% |
